From PubChem
Only some compounds are listed: those with a hit (about 5.5% of all), similar ones and a draw of the others.
Sfp PPTase inh: blocks B. subtilis Sfp PPTase activity | Potency, µM, for the others: largest response in the series, negative = inhibition, usual class: inhibitors | Biochemical Sfp PPTase activity, qHTS | 310,000 compounds, 3.5% hits;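 also: the enzyme is Sfp with the accession as filed and its product quenches rhodamine fluorescence; potency is read from the fitted curve at half-maximal effect; 0% = enzyme reaction without inhibitor and -100% = no enzyme wells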
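With Hepes-Na pH 7.6 buffer containing 10 mM MgCl2, Sfp (15 nM) modified BHQ-2-YbbR (12.5 uM) using rhodamine-CoA (5 uM). Two reads 30 minutes apart at 525/598 nm yielded each well's rate.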
ELG1 repair inh: inhibitors of ELG1-dependent DNA repair in HEK293T cells | HEK293T ELG1-luciferase reporter, luminescence, 16 h; DNA damage induced by 5-fluorouridine | Potency, µM (doses to about 46.1 µM), for the others: at the top dose activity change, negative = inhibition, actives largely listed as inhibitors | 330,000 compounds, 2.3% hits; also: potency is read from the fitted curve at half-maximal effect; nearly all actives have a fitted effect of over 55% in size
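Cells (2,000 per well) received 5-fluorouridine plus test compound or DMSO and were incubated 16 hr at 37 °C, 5% CO2. Luciferase activity was read by luminescence 30 min after ONE-Glo addition; signal suppression marked inhibition of damage-induced ELG1 function.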
Coupling enz: coupling enzyme interference in Giardia aldolase counter-screen; AID 2472; coupling enzyme system counterscreen, AmpLite Red fluorescence; 290,000 compounds, 0.67% hits; activity change, negative = inhibition, % at 58.2 µM, hits read low; in the data active = activity change below about -30%
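Counterscreen of the coupled detection system alone, without aldolase: glyceraldehyde-3-phosphate coupling enzymes plus AmpLite Red readout. Compounds at 57.5 uM final, 10 min RT preincubation, 20 min RT reaction, fluorescence 525/598 nm.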
Giardia kill: Giardia lamblia killing | activity change, % at 7.66 µM, hits read low | 340,000 compounds, 0.15% hits | Giardia lamblia trophozoite viability; in the data active = activity change below about -80%; inconclusive = between about -30% and that limit;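 also: parasites exposed to compound for two days anaerobically before the ATP read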
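ATP-content bioluminescence gauges trophozoite survival. Cells (100/well) receive compound and incubate anaerobically for 48 hrs at 37 deg C; detection reagent follows for 15-30 min at room temperature.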
Numbers without * were called inactive; ? = inconclusive; . = no result shown; ! = not active in a repeat. Unless noted, calls follow the shape of the dose curve; as a rule, active = well fitted curve in the direction sought with a large enough effect; inconclusive = small, poorly fitted or top-dose-only effect, or another doubt; inactive = no such curve, though single readings can be large; an effect the other way counts as inactive or inconclusive. Unless noted, % is scaled to controls: 0 for no effect and ±100 for the full control effect.

SMILES	Sfp PPTase inh	ELG1 repair inh	Coupling enz	Giardia kill
O=C(O)c1ccc2c(c1)C(=O)N([C@H](Cc1ccc(F)cc1)C(=O)O)C2=O	6%	.	1	.
COCCN(CC(=O)Nc1cccc(C)c1C)C(=O)CN1C(=O)NC2(CCCCC2)C1=O	.	9%	.	8
C=CC(=O)Nc1ccc(Nc2nc(NC3CCC(N(C)C)CC3)nc3c2ncn3C(C)C)cc1 (stereo not given)	.	2.3µM*	.	-17
CCOc1ccccc1N1CCN(C(=O)c2cc(-c3cc(OC)ccc3OC)nc3ccccc23)CC1	8%	6.5µM*	.	?
COc1cc(OC)c(C2CC(=O)N3CN(c4ccccc4)CSC3=C2C#N)cc1OC (stereo not given)	3.2µM*	-1%	-24	-12
COc1ccc(CCNC(=O)C(C)n2nc(C)c3c(C)n(-c4ccc(C)cc4)nc3c2=O)c(OC)c1 (stereo not given)	13%	-18%	5	19
Cc1ccc(-n2cc(CN3CCCN(C=O)CC3)c(-c3ccc(F)cc3)n2)cc1	-7%	23µM*	-5	-21
CCc1ccc(/C(C)=N/NC(=O)c2ccc(-n3cnnn3)cc2)cc1	.	2%	.	-14
O=C(CSc1nnc(C2CC2)n1CC1CCCO1)Nc1ccccc1Cl (stereo not given)	8%	-1%	2	-14
CCCc1cc(=O)n2[nH]c(NC(=O)c3ccco3)nc2n1	-8%	-15%	-1	-1
CN1/C(=C/c2cc[n+](C)c3ccccc23)C=Cc2ccccc21	-4%	1.3µM*	-26	-25
O=C1NC[C@H](c2ccccc2)OC(=O)[C@H](Cc2ccc(F)cc2)CC/C=C/C[C@@H]1CC(=O)N(CCO)Cc1ccccc1	.	12µM*	.	-13
CC(=O)NC(=S)Nc1ccc(NC(=S)NC(=O)c2cccs2)cc1	7%	8%	.	8
O=C(CC(Nc1ccc(Cl)cc1Cl)C(=O)O)c1ccccc1 (stereo not given)	14µM*	?	9	-13
O=C(COc1cccc2cccnc12)N/N=C/c1ccccc1O	-3%	8.2µM*	5	1
CCCOc1cccc(-c2nn(-c3ccccc3)cc2/C=C(\C#N)C(=O)NCCCn2ccnc2)c1	-20%	?	-3	-6
Cc1nc(-c2ccccn2)nc(SCC(=O)N2CCOCC2)c1Cl	16µM*	7%	0	-6
COc1ccc(-c2cc(C(F)F)n3ncc(C(=O)N4CCN(C(=O)c5ccco5)CC4)c3n2)cc1	-25%	3.3µM*	0	11
O=C(N/N=C/c1cccnc1)c1cc(O)c(O)c(O)c1	40µM*	16%	-10	31
Cc1cc(C(F)F)nn1CC(=O)NC1C(=O)N2C(C(=O)O)=C(CSc3nnnn3C)CSC12 (stereo not given)	56µM*	-1%	-2	-2
COC(=O)c1c(NC(=O)CS(=O)(=O)c2ccccc2)sc(C)c1C	.	?	.	-2
N[C@H](CO)C(=O)O	-4%	.	.	.
O=C(O)CC/C=C\C[C@@H]1CO[C@H](c2ccccc2Cl)O[C@@H]1c1ccccc1O	?	.	7	.
NNc1nc(C(F)(F)F)nc2ccccc12	50µM*	-18%	-2	9
COC(=O)c1sc(N)c(C(=O)OC)c1COC(=O)CCNS(=O)(=O)c1ccc(C)cc1	-11%	10µM*	1	3
SMILES	Sfp PPTase inh	ELG1 repair inh	Coupling enz	Giardia kill
Cc1ccnc(N2CCN(C(=O)CSc3nc4ccccc4nc3N3CCC(C)CC3)CC2)c1	-14%	21µM*	-4	10
Cc1ccc(-c2n[nH]c(=S)n2Cc2ccccc2)cc1	5%	4%	4	3
COc1cc(-c2nn3c(COc4ccccc4)nnc3s2)cc(OC)c1OC	56µM*	?	2	15
CC(=O)CCOC1CCCCO1 (stereo not given)	-14%	.	-2	.
COC(=O)C(=Cc1ccccc1[N+](=O)[O-])C(=O)OC	-15%	23µM*	0	12
S=C1SCN(Cc2ccccn2)CN1Cc1ccco1	10µM*	-9%	-13	0
CC(=O)NC1=C(NC2CCS(=O)(=O)C2)C(=O)c2ccccc2C1=O (stereo not given)	32µM*	?	-51*	-1
CCCn1nnc(NC(=S)NC(=O)CC)n1	40µM*	4%	-1	0
COc1cccc(-c2nn(-c3ccccc3)cc2CN(C)Cc2c(C)nc3ccccn23)c1	56µM*	?	-1	7
CCNc1ccc(N=Nc2c(C)n(C)n(-c3ccccc3)c2=O)cc1	-5%	?	-3	-98*
COc1ccc2cc(C(c3nnnn3Cc3ccccc3)N3CCCCCC3)c(=O)[nH]c2c1 (stereo not given)	?	0%	-6	17
COCCN1CSC(=S)N(Cc2ccco2)C1	32µM*	-20%	-10	?
CN1CCN(c2nc(-c3ccc(Cl)cc3)cc(=O)[nH]2)CC1	13%	-5%	3	-10
Clc1ccc(Cn2cnc3ccccc32)cc1	13%	?	2	9
COC(=O)[C@H]1C[C@@H]1[C@H](NS(=O)(=O)c1ccccc1)c1ccccc1	71µM*!	7%	-3	1
Cc1cccc(N=N/C(=C\O)C(=O)c2cccs2)c1	-23%	21µM*	-4	-5
CCCCCCC(NC(=O)Cc1ccc2ccccc2c1)C(=O)O (stereo not given)	.	27%	.	3
O=C(O)c1ccc2c(=O)n3c(nc2c1)/C(=C/c1ccc(C(F)(F)F)cc1)CC3	9%	-3%	3	-17
CC(C)n1nnnc1SCC(=O)N1CCN(Cc2ccc3c(c2)OCCO3)CC1	.	-15%	.	3
CC(=O)c1n[nH]nc1Nc1nc(C)cc(C)n1	28µM*	1%	0	-10
Cc1ccccc1C(=O)N1CCN(c2ccc(NC(=O)c3ccco3)cc2Cl)CC1	-23%	2.1µM*	2	8
CCCCC[C@H](O)/C=C/[C@@H]1[C@H](C/C=C\CCCC(=O)O)[C@@H](O)C[C@H]1O	14%	.	0	.
COc1ccc(N2CCN(C(c3ccc(C)cc3)c3nnnn3C(C)(C)C)CC2)cc1 (stereo not given)	.	.	.	-12
Cc1cc(C)nc(SCC(=O)c2cc3ccccc3oc2=O)n1	18µM*	0%	-8	-10
CC1=C(CO)C(=O)OC([C@@H](C)C2CC[C@H]3C4C[C@H]5O[C@]56[C@@H](O)C=CC(=O)[C@]6(C)C4CC[C@]23C)C1 (stereo not given in full)	?	9.2µM*	1	14
CCN(CC)C(=O)Nc1ccc(OC[C@H](O)CNC(C)(C)C)c(C(C)=O)c1	27%	.	.	.
CC(=O)N1[C@H](Cc2ccccc2)C=C[C@]1(C)C(=O)NCc1ccc(C)o1	45µM*!	14%	3	29
COc1ccc(-c2nn(Cc3ccccc3)cc2C(=O)N2CCN(c3ncccn3)CC2)cc1OC	.	-6%	.	3
